“And” between values parts separate entries of the source, which are not always exact repeats. Equal entries are not always repeated. Results filed as inconclusive are left out. Where a call stands in place of a potency, no number is given. Some structures have more than one record in an assay (separate samples or runs), and their calls can disagree. The source made the active and inactive calls. Unless noted, the call rests on the fitted dose curve.
Experiments:
[1] = Nuclear factor erythroid 2-related factor 2/antioxidant responsive element (Nrf2/ARE) small molecule agonists: qHTS cell viability counter screen in human keratinocytes (AID 1919968; active means well fitted curve in the direction sought with a large enough effect in the repeat runs; an effect the other way counts as inactive or inconclusive; further: nearly all actives have a fitted effect of over 55% in size; further: potency means the concentration at half of the fitted maximal effect)
Procedure, shortened: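 Seed 1,500 KeratinoSens cells per well, then incubate 5 h at 37 C/5% CO2. Add compounds in DMSO and incubate 23 h. Add CellTiter-Fluor, wait 1 h and read fluorescence.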

[2] = Nuclear factor erythroid 2-related factor 2/antioxidant responsive element (Nrf2/ARE) small molecule agonists: luciferase reporter gene qHTS assay in human keratinocytes (AID 1919969); further: nearly all actives have a fitted effect of over 35% in size; further: potency means the concentration at half of the fitted maximal effect
[3] = molecular target: Gonadotropin-releasing hormone receptor (Homo sapiens) (UniProt P30968); assay: Human gonadotropin-releasing hormone receptor (GnRHR) small molecule agonists, calcium flux assay in GnRHR-HEK293 cells (AID 1920063); further: nearly all actives have a fitted effect of over 35% in size
Procedure, shortened: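 Cells: HEK293 stably expressing human GnRHR. Steps: overnight (18 h) culture, 1 h calcium dye loading at 37 C, compound addition, kinetic fluorescence read at 480/540 nm. Each compound tested at 15 concentrations in triplicate.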

[4] = molecular target: KiSS-1 receptor (Homo sapiens) (UniProt Q969F8); assay: Human kisspeptin (KISS1R) small molecule agonists, calcium flux assay in KISS1R-HEK293 cells (AID 1920064; active means well fitted curve in the direction sought with a large enough effect in the repeat runs; an effect the other way counts as inactive or inconclusive)
Procedure, shortened: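 Cells plated and incubated 18 h; dye added, 1 h at 37 C; compounds in DMSO pinned in; signal read at 480/540 nm every second for 3 min. Each compound tested at 15 concentrations in triplicate.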

[5] = p53 small molecule agonists, cell-based qHTS assay with human liver microsomes (AID 1963577);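 further: p53 response element beta-lactamase reporter cells with liver microsomes plus NADPH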
Procedure, shortened: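 p53RE-bla cells; 5 h settle, 37 C/5% CO2; cpd + HLM 0.5 mg/mL + NADPH 0.5 mg/mL (final); 16 h 37 C; LiveBLAzer 2 h RT dark; fluorescence readout.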

[6] = p53 small molecule agonists, cell-based qHTS assay with human liver microsomes: qHTS cell viability counter screen (AID 1963579); further: nearly all actives have a fitted effect of over 45% in size
Procedure, shortened: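 Luminescent CellTiter-Glo read-out, 30 min at room temperature, gauged cytotoxicity in p53RE-bla cells exposed 16 h at 37 C to DMSO-dissolved compounds with metabolic activation by human liver microsomes and NADPH, each 0.5 mg/mL final.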

[7] = p53 small molecule agonists, cell-based qHTS assay with rat liver microsomes: qHTS cell viability counter screen (AID 1963580); further: nearly all actives have a fitted effect of over 45% in size; further: potency means the concentration at half of the fitted maximal effect
Procedure, shortened: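 Viability is assessed in parallel with the p53 reporter read: HCT-116 p53RE-bla cells receive compounds plus rat microsomes and NADPH (0.5 mg/mL final apiece), incubate 16 h at 37 C, and then CellTiter-Glo luminescence is recorded.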

[8] = p53 small molecule agonists, cell-based qHTS assay: qHTS cell viability counter screen (AID 1963581); further: nearly all actives have a fitted effect of over 45% in size
Procedure, shortened: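 Cells: HCT-116 with p53 response element-driven beta-lactamase. Treatment: 16 h, 37 C, compounds in DMSO. Read: CellTiter-Glo luminescence after 30 min RT.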

[9] = p53 small molecule agonists, cell-based qHTS assay (AID 1963582; active means well fitted activation curve with a large enough effect in the signal ratio in the repeat runs, not every such curve was filed as active; the % refers to the signal ratio)
Procedure, shortened: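 Quantitative HTS in p53RE-bla cells: after a 5 h settling period, compounds delivered in DMSO were left on cells for 16 h at 37 C, and reporter induction was measured as fluorescence following 2 h substrate loading.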

[10] = molecular target: 5-hydroxytryptamine receptor 2A (Homo sapiens) (UniProt P28223); assay: 5-hydroxytryptamine receptor 2A (HTR2A) small molecule antagonists, cell-based qHTS assay (AID 1963586); further: nearly all actives have a fitted effect of over 45% in size; further: potency means the concentration at half of the fitted maximal effect
Procedure, shortened: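 Antagonist-mode intracellular calcium assay: DOI (4 nM) added after 5 min compound pre-incubation at room temperature to dye-loaded HTR2A-CHO cells. Fluorescence followed for 3 min, sampled every second.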

[11] = molecular target: 5-hydroxytryptamine receptor 2A (Homo sapiens) (UniProt P28223); assay: 5-hydroxytryptamine receptor 2A (HTR2A) small molecule agonists, cell-based qHTS assay (AID 1963587); further: nearly all actives have a fitted effect of over 30% in size; further: potency means the concentration at half of the fitted maximal effect
Procedure, shortened: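 CHO cells stably expressing human HTR2A, plated 18 h, loaded with calcium dye 1 h at 37 C. Agonist mode: compounds added and intracellular calcium fluorescence recorded kinetically for 2 min at 1 sec intervals.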

[12] = molecular target: Muscarinic acetylcholine receptor M1 (Homo sapiens) (UniProt P11229); assay: Cholinergic receptor muscarinic 1 (CHRM1) small molecule agonists, cell-based qHTS assay (AID 1963589); further: nearly all actives have a fitted effect of over 35% in size
Procedure, shortened: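 Agonist-mode qHTS in CHO cells stably carrying human muscarinic M1. Intracellular calcium is tracked by fluorescence every second after compound transfer; each compound runs at 15 concentrations in three independent runs.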

[13] = cAMP Responsive Elements (CRE) small molecule agonists, cell-based qHTS assay (AID 1963590)
Procedure, shortened: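 Agonist mode qHTS in CRE-bla HEK 293T cells: compounds dosed from DMSO for 3 h at 37 C/5% CO2, followed by LiveBLAzer B/G FRET substrate for 2 h at room temperature.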

[14] = cAMP Responsive Elements (CRE) small molecule antagonists, cell-based qHTS assay (AID 1963591; active means well fitted inhibition curve with a large enough effect in the signal ratio in the repeat runs, not every such curve was filed as active; the % refers to the signal ratio)
Procedure, shortened: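 Antagonist mode: test compounds are co-incubated with the adenylyl cyclase activator NKH477 (0.25 uM final) on CRE-bla HEK293T cells for 3 h at 37 °C, followed by LiveBLAzer substrate loading.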

[15] = molecular target: Beta-2 adrenergic receptor (Homo sapiens) (UniProt P07550); assay: Adrenergic beta2 receptor (ADRB2) small molecule antagonists, cell-based qHTS assay (AID 1963592); further: series mostly up to about 92 µM; nearly all actives have a fitted effect of over 50% in size
Procedure, shortened: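 Cells (CHO, stable ADRB2 overexpression) incubated 18-20hr at 37C; compounds added from DMSO; agonist mix (1nM isoproterenol, 100uM IBMX, 25uM Ro-20-1724) added; 0.5hr RT; d2-cAMP and anti-cAMP-cryptate added; 1hr RT; 665/615 nm read.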

[16] = molecular target: Beta-2 adrenergic receptor (Homo sapiens) (UniProt P07550); assay: Adrenergic beta2 receptor (ADRB2) small molecule agonists, cell-based qHTS assay (AID 1963593);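 further: CHO cells stably overexpressing human ADRB2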
Procedure, shortened: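 CHO cells stably over-expressing ADRB2 were plated overnight at 37C, then dosed with compounds plus a stimulation mix containing 100uM IBMX and 25uM Ro-20-1724 for 0.5hr at room temperature. cAMP was measured by HTRF competition, 1hr.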

[17] = molecular target: D(2) dopamine receptor (Homo sapiens) (UniProt P14416); assay: Dopamine D2 receptor (DRD2) small molecule agonists, cell-based qHTS assay (AID 1963594); further: nearly all actives have a fitted effect of over 35% in size
Procedure, shortened: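 HEK293 cells stably expressing human DRD2, pre-treated with PDE inhibitor Ro20-1724 (0.1 mM final) and compound 10 min at room temperature, then stimulated with NKH477 (200nM […]) for 30 min. cAMP read by HTRF (665/620 nm).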

[18] = molecular target: D(2) dopamine receptor (Homo sapiens) (UniProt P14416); assay: Dopamine D2 receptor (DRD2) small molecule antagonists, cell-based qHTS assay (AID 1963595; active means well fitted inhibition curve with a large enough effect in the signal ratio in the repeat runs, with a control signal flat; the % refers to the signal ratio)
Procedure, shortened: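 DRD2-HEK293; 0.1 mM Ro20-1724; cpd 10 min RT; NKH477 200 nM + quinpirole 12 nM, 30 min RT; HTRF cAMP (cAMP-d2/anti-cAMP cryptate), 665/620 nm ratio after 1 h.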

[19] = molecular target: Muscarinic acetylcholine receptor M1 (Homo sapiens) (UniProt P11229); assay: Cholinergic receptor muscarinic 1 (CHRM1) small molecule antagonists, cell-based qHTS assay (AID 1963588); further: nearly all actives have a fitted effect of over 40% in size
Procedure, shortened: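 CHRM1-CHO calcium-flux assay, antagonist mode. Cells were seeded 18 h, dye-loaded 1 h at 37 C and given compound for 5 min at RT, then acetylcholine was added at 50nM. FDSS fluorescence was read 3 min; 15 concentrations, three runs.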

[20] = G protein-coupled receptor (GPCR) small molecule agonists, calcium flux assay: HEK293 wild type cell line counter screen (AID 1920065)
Procedure, shortened: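 Counter-screen of the Tox21 10K library for non-specific calcium release: dye-loaded cells received compounds in DMSO and were monitored by kinetic fluorescence (480/540 nm, 3 min). Fifteen concentrations, run in triplicate.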

Chain of Muscarinic acetylcholine receptor M1 (Homo sapiens) (P11229 whole entry, looked up): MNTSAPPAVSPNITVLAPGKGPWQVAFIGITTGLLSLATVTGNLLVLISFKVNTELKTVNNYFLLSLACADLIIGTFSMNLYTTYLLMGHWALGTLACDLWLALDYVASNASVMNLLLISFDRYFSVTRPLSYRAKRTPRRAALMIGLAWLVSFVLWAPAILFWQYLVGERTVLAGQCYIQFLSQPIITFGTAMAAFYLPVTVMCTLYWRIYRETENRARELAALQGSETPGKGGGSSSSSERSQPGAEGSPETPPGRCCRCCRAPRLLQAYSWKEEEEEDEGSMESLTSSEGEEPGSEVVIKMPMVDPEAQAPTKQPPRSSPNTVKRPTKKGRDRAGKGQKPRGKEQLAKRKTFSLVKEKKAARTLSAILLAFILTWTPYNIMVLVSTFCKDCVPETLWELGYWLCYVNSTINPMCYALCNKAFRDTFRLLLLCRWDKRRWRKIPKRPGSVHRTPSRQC
Chain of D(2) dopamine receptor (Homo sapiens) (P14416 whole entry, looked up): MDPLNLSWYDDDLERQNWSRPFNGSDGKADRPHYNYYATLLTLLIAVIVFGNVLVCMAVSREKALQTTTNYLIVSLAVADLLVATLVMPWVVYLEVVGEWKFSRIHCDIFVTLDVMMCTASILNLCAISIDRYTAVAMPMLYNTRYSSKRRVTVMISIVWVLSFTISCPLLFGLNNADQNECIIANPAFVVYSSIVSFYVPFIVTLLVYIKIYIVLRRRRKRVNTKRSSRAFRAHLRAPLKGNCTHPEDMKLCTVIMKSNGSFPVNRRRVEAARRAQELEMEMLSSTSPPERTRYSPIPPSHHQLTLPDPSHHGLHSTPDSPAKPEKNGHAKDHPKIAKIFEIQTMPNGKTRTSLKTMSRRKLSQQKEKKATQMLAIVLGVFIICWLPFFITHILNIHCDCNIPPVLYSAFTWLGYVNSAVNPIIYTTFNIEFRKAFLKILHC
Chain of 5-hydroxytryptamine receptor 2A (Homo sapiens) (P28223 whole entry, looked up): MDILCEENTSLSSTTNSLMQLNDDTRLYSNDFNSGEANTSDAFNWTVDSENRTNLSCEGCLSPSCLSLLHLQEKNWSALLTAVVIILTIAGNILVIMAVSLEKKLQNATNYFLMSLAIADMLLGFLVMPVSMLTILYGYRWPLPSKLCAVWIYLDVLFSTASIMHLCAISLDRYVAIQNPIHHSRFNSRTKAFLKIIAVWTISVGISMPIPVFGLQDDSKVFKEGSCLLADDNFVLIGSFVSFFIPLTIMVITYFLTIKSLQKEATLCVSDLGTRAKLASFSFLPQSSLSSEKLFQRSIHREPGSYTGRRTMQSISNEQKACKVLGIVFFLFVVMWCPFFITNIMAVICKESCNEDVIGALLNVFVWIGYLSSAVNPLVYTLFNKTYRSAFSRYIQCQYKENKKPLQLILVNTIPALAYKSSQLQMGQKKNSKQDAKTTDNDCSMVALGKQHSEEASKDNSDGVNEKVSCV
Chain of Gonadotropin-releasing hormone receptor (Homo sapiens) (P30968 whole entry, looked up): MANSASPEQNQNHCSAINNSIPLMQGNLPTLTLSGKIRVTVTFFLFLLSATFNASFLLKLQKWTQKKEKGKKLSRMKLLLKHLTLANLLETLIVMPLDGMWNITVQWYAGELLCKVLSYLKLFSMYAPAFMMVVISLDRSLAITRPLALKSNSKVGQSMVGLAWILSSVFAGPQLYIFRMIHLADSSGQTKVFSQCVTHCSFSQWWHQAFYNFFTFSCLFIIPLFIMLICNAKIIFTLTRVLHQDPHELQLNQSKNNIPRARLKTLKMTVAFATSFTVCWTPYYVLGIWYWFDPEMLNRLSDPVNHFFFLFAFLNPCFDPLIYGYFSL
Chain of KiSS-1 receptor (Homo sapiens) (Q969F8 whole entry, looked up): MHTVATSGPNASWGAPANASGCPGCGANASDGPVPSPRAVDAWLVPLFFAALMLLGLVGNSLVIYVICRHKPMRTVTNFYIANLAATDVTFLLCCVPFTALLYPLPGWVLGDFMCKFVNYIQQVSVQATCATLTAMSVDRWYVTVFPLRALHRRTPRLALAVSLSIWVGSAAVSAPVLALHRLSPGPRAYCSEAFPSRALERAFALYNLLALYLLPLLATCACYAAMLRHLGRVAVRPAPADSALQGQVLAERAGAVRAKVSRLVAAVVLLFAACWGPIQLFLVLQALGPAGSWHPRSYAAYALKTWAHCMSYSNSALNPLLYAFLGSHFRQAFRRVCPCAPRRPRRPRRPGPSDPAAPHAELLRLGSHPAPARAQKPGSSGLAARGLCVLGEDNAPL
Chain of Beta-2 adrenergic receptor (Homo sapiens) (P07550 whole entry, looked up): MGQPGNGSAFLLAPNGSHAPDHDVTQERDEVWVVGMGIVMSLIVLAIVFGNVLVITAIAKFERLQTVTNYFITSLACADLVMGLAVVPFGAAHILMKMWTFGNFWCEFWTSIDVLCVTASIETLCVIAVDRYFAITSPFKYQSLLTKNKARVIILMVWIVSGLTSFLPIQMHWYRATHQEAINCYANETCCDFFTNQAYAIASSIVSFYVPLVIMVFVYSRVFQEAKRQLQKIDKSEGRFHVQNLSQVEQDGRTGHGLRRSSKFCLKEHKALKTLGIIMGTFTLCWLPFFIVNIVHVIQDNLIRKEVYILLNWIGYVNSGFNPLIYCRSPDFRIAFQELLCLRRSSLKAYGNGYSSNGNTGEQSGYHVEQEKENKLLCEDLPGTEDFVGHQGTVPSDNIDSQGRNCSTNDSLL

Row | SMILES | Potency [1] | Potency [2] | Potency [3] | Potency [4] | Potency [5] | Potency [6] | Potency [7] | Potency [8] | Potency [9] | Potency [10] | Potency [11] | Potency [12] | Potency [13] | Potency [14] | Potency [15] | Potency [16] | Potency [17] | Potency [18] | Potency [19] | Potency [20]
1 | Cc1cccc([N+](=O)[O-])c1 | inactive | inactive | inactive | inactive | inactive | inactive | inactive | inactive | inactive | inactive | inactive | inactive | inactive | inactive | inactive | inactive | inactive | inactive | – | –
2 | Cl/C=C/CCl | inactive | inactive | inactive | inactive | inactive | inactive | inactive | inactive | inactive | inactive | – | inactive | inactive | inactive | inactive | – | inactive | inactive | inactive | –
3 | N#CC1(N=NC2(C#N)CCCCC2)CCCCC1 | inactive | inactive | inactive | inactive | inactive | inactive | inactive | inactive | inactive | inactive | inactive | inactive | inactive | inactive | inactive | – | inactive | inactive | – | –
4 | Nc1ccc(-c2ccc(N)c(Cl)c2)cc1Cl | inactive | inactive | inactive | – | inactive | inactive | inactive | inactive | – | 21.2 µM (active) and 17.5 µM (active) and 29.8 µM (active) | inactive | inactive | inactive | inactive | inactive | inactive | inactive | inactive | inactive | inactive
5 | C#CCOC(=O)/C=C(C)/C=C/CC(C)CCCC(C)C (configuration not stated) | inactive | inactive | inactive | inactive | – | inactive | – | inactive | inactive | inactive | inactive | inactive | inactive | inactive | inactive | inactive | inactive | inactive | inactive | –
6 | CNC(=O)CSP(=S)(OC)OC | inactive | inactive | inactive | inactive | – | inactive | inactive | inactive | – | inactive | inactive | – | inactive | inactive | inactive | inactive | inactive | inactive | inactive | –
7 | Nc1ccc(Br)cc1 | inactive | 68.5 µM (active) and inactive | inactive | – | inactive | inactive | inactive | inactive | inactive | inactive | – | inactive | – | inactive | inactive | inactive | inactive | inactive | inactive | inactive
8 | CCC(C)(C)c1ccc(O)cc1 | 61.8 µM (active) and inactive | inactive | inactive | – | inactive | inactive | inactive | inactive | inactive | 37.9 µM (active) and inactive | 55.5 µM (active) and inactive | inactive | – | – | inactive | inactive | inactive | inactive | inactive | inactive
9 | C=C(C)C#N | inactive | inactive | inactive | – | inactive | inactive | inactive | inactive | inactive | inactive | inactive | inactive | inactive | inactive | inactive | inactive | inactive | inactive | inactive | inactive
10 | Cc1ccccc1N | inactive | inactive | inactive | – | inactive | inactive | inactive | inactive | inactive | inactive | inactive | inactive | inactive | inactive | inactive | inactive | inactive | inactive | inactive | inactive
11 | NC(=S)Nc1ccccc1 | inactive | 55.4 µM (active) and inactive | inactive | inactive | – | inactive | 29.4 µM (active) and inactive | inactive | – | inactive | inactive | inactive | inactive | inactive | – | – | inactive | inactive | inactive | –
12 | O=C(CCN1CC1)OCC(CO)(COC(=O)CCN1CC1)COC(=O)CCN1CC1 | inactive | inactive | inactive | inactive | – | inactive | – | inactive | inactive | inactive | inactive | inactive | inactive | inactive | inactive | inactive | inactive | inactive | inactive | –
